Counter-ions that a name gives are not always drawn. ± gives the standard deviation or the standard deviation of the averaged measurements.

The test system of one test is Danio rerio Tg(wt1b:EGFP) embryo, pronephros. The experiment in a line: glomerular separation, fold change vs DMSO control; higher = glomeruli further apart (abnormal). Particulars: 25 µM; exposure: 24-48 hpf. The procedure, abridged: (§1)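 Features are reported as fold changes against the mean of same-day DMSO-treated embryos. Before that, values more than 2 SD away from the feature mean were excluded. The embryos, dechorionated Tg(wt1b:EGFP) zebrafish, had been exposed from 24 to 48 hpf at 28.5°C to 25 μM compound in 0.5% DMSO in HEPES-buffered E3 with 0.003% PTU, and distances and angles came from 16 manually set points on maximum projections of dorsal pronephros images in Fiji.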
`CN(C)C(=O)Oc1cc(OC(=O)N(C)C)cc(C(O)CNC(C)(C)C)c1` (stereo not drawn) [Bambuterol hydrochloride] showed a glomerular separation of 0.925 ± 0.31.
On the same count and under the same terms, for `CC(O)(CS(=O)(=O)c1ccc(F)cc1)C(=O)Nc1ccc(C#N)c(C(F)(F)F)c1` (stereo not drawn) [Bicalutamide] the value was 1.14 ± 0.56; for `C[N+]1(C)CCCC(OC(=O)C(O)(c2ccccc2)c2ccccc2)C1` (stereo not drawn) [Mepenzolate bromide], 1.4 ± 0.8; for `CC(C)N(CCC(C(N)=O)(c1ccccc1)c1ccccn1)C(C)C` (stereo not drawn) [Disopyramide], 0.9 ± 0.32.
With `C[N+]1([O-])[C@@H]2C[C@@H](OC(=O)[C@H](CO)c3ccccc3)C[C@H]1[C@@H]1O[C@@H]12` (stereo partly drawn) [Scopolamin-N-oxide hydrobromide], the glomerular separation turned out to be 0.883 ± 0.35.
Still for that read-out and setting: next, `C=CC[C@]1(O)CC[C@H]2[C@@H]3CCC4=CC(=O)CCC4=C3C=C[C@@]21C` [Altrenogest]: 1.44 ± 0.77.
The same measure, in the same setting: for `O=[N+]([O-])O[C@@H]1CO[C@H]2[C@@H]1OC[C@@H]2O` [Isosorbide mononitrate] the value was 0.951 ± 0.48.

For a further test the test system is unchanged. The experiment in a line: glomerular width (mean of left and right), fold change vs DMSO control; higher = wider glomerulus. Particulars: 25 µM; exposure: 24-48 hpf. The method, boiled down: as §1
Regarding `CCC(C)C1O[C@]2(C=C[C@@H]1C)C[C@@H]1CC(C/C=C(\C)[C@@H](OC3C[C@H](OC)[C@@H](OC4C[C@H](OC)[C@@H](O)[C@H](C)O4)[C@H](C)O3)[C@@H](C)/C=C/C=C3\COC4[C@H](O)C(C)=CC(C(=O)O1)[C@]34O)O2` (stereo partly drawn) [Avermectin B1a], the glomerular width is 0.898 ± 0.044.
On the same count and under the same terms, for `CCNCC(O)c1cccc(O)c1` (stereo not drawn) [Etilefrine hydrochloride] the value was 0.9277 ± 0.0022.
Same read-out and setting: next, `COc1ccc(C(=O)N2CCCC2=O)cc1` [Aniracetam]: 1.06 ± 0.052; `CCN[C@@H](C)Cc1cccc(C(F)(F)F)c1` [Dexfenfluramine hydrochloride]: 1.04 ± 0.037.
Same read-out and setting: for `C1CCc2nnnn2CC1` [Pentylenetetrazole] the value was 0.994 ± 0.07; for `C(#CCN1CCCC1)CN1CCCC1` [Tremorine dihydrochloride], 0.9472 ± 0.008; for `COc1ccc(CCN2CCC(Nc3nc4ccccc4n3Cc3ccc(F)cc3)CC2)cc1` [Astemizole], 0.777 ± 0.12.
In turn, `O=c1[nH]c2ccccc2n1C1CCN(CCCC(c2ccc(F)cc2)c2ccc(F)cc2)CC1` [Pimozide] registered a glomerular width of 0.673 ± 0.02.
Regarding `C=CCC1(CC(C)C)C(=O)NC(=O)NC1=O` [Butalbital], the glomerular width stood at 1.1 ± 0.086.
As to `CN1CCC2(C)c3cc(O)ccc3N(C)C12` (single isomer, unassigned; (-)) [(-)-Eseroline fumarate salt], the glomerular width amounted to 1.01 ± 0.025.
Same read-out and setting: for `N[C@@H]1C[C@H]1c1ccccc1` [Tranylcypromine hydrochloride] the value was 1.021 ± 0.0055; for `C[C@]12CC[C@@H](O)C[C@H]1CC[C@@H]1[C@@H]2CC[C@]2(C)C(=O)CC[C@@H]12` [3-alpha-Hydroxy-5-beta-androstan-17-one], 0.982 ± 0.066.
The same measure, in the same setting: next, `COc1ccc(OC)c(C(O)C(C)N)c1` (stereo not drawn) [Methoxamine hydrochloride]: 0.9725 ± 0.0077; `COc1cc2c(c(OC)c1OC)-c1ccc(OC)c(=O)cc1[C@@H](NC(C)=O)CC2` [Colchicine]: 0.827 ± 0.047.
Still for that read-out and setting: for `CN1[C@@H]2CC[C@H]1C[C@@H](OC1c3ccccc3CCc3ccccc31)C2` [Deptropine citrate] the value was 0.947 ± 0.035; for `CC(=O)NC1CCSC1=O` (racemic) [N-Acetyl-DL-homocysteine Thiolactone], 1.07 ± 0.041.
`CC(C)(C)NCC(O)c1ccccc1Cl` (stereo not drawn) [Tulobuterol] came in with a glomerular width of 0.9779 ± 0.007.
The same measure, in the same setting: next, `C[C@]12CC[C@H](O)C[C@@H]1CC[C@@H]1[C@@H]2CC[C@]2(C)C(=O)CC[C@@H]12` [Epiandrosterone]: 0.905 ± 0.061; `C[C@@H]1O[C@@H](O[C@@H]2C=C3CC[C@@H]4[C@H](CC[C@]5(C)[C@@H](c6ccc(=O)oc6)CC[C@]45O)[C@@]3(C)CC2)[C@H](O)[C@H](O)[C@H]1O` [Proscillaridin A]: 0.716 ± 0.029; `CC(C)(N)Cc1ccccc1` [Phentermine hydrochloride]: 0.981 ± 0.035.
The same measure, in the same setting: for `O=c1[nH]oc2c1CCNC2` [THIP Hydrochloride] the value was 1.08 ± 0.012.
The same measure, in the same setting: next, `CC(=O)OCC(=O)[C@H]1CC[C@H]2[C@@H]3CC[C@H]4C[C@H](O)CC[C@]4(C)[C@H]3C(=O)C[C@]12C` [Alfadolone acetate]: 0.942 ± 0.057; `CCC(=O)O[C@@](Cc1ccccc1)(c1ccccc1)[C@@H](C)CN(C)C` [Levopropoxyphene napsylate]: 1.05 ± 0.037.
On to `CNC(=O)Oc1ccc2c(c1)[C@]1(C)CCN(C)[C@@H]1N2C` [Eserine hemisulfate salt], for which the glomerular width came out at 1 ± 0.0036.
On the same count and under the same terms, for `c1ccc2c(c1)OCC(C1=NCCN1)O2` (stereo not drawn) [Idazoxan hydrochloride] the value was 0.99138 ± 0.00087; for `COc1ccc(Cc2nccc3cc(OC)c(OC)cc23)cc1OC` [Papaverine hydrochloride], 1.04 ± 0.065.
The compound `CN[C@@H]1[C@@H](O)[C@@H](O[C@@H]2[C@@H](O)[C@H](O[C@H]3O[C@H](CN)CC[C@H]3N)[C@@H](N)C[C@H]2N)OC[C@]1(C)O.CN[C@@H]1[C@@H](O)[C@@H](O[C@@H]2[C@@H](O)[C@H](O[C@H]3O[C@H]([C@@H](C)N)CC[C@H]3N)[C@@H](N)C[C@H]2N)OC[C@]1(C)O.CN[C@@H]1[C@@H](O)[C@@H](O[C@@H]2[C@@H](O)[C@H](O[C@H]3O[C@H]([C@@H](C)NC)CC[C@H]3N)[C@@H](N)C[C@H]2N)OC[C@]1(C)O` [Gentamicine sulfate] had a glomerular width of 1.02 ± 0.024.
On the same count and under the same terms, next, `CC[C@@H](CO)NC(=O)[C@@H]1C=C2c3cccc4[nH]cc(c34)C[C@H]2N(C)C1` [Methylergometrine maleate]: 0.927 ± 0.056; `C[N+]1(C)CCOC(O)(c2ccc(-c3ccc(C4(O)C[N+](C)(C)CCO4)cc3)cc2)C1` (stereo not drawn) [Hemicholinium bromide]: 0.95 ± 0.00098.
The same measure, in the same setting: for `CN(C)C(=O)Oc1cc(OC(=O)N(C)C)cc(C(O)CNC(C)(C)C)c1` (stereo not drawn) [Bambuterol hydrochloride] the value was 0.915 ± 0.035.
In turn, `CC(O)(CS(=O)(=O)c1ccc(F)cc1)C(=O)Nc1ccc(C#N)c(C(F)(F)F)c1` (stereo not drawn) [Bicalutamide] returned a glomerular width of 1.04 ± 0.023.
On the same count and under the same terms, next, `C[N+]1(C)CCCC(OC(=O)C(O)(c2ccccc2)c2ccccc2)C1` (stereo not drawn) [Mepenzolate bromide]: 1.01 ± 0.011; `CC(C)N(CCC(C(N)=O)(c1ccccc1)c1ccccn1)C(C)C` (stereo not drawn) [Disopyramide]: 1.09 ± 0.086.
Turning to `C[N+]1([O-])[C@@H]2C[C@@H](OC(=O)[C@H](CO)c3ccccc3)C[C@H]1[C@@H]1O[C@@H]12` (stereo partly drawn) [Scopolamin-N-oxide hydrobromide], the glomerular width was 1.03 ± 0.018.
As to `C=CC[C@]1(O)CC[C@H]2[C@@H]3CCC4=CC(=O)CCC4=C3C=C[C@@]21C` [Altrenogest], the glomerular width was 1.07 ± 0.0053.
In turn, `O=[N+]([O-])O[C@@H]1CO[C@H]2[C@@H]1OC[C@@H]2O` [Isosorbide mononitrate] gave a glomerular width of 1.04 ± 0.019.

The values are drawn from the supplement of paper PMC7366291.
